Assay outcomes (PubChem)
HPGD block: blocks human HPGD enzyme activity | P15428 | purified HPGD, NADH fluorescence kinetic, PGE2 substrate | Potency, µM, inactives show at the highest dose activity change, negative = inhibition, hits mostly inhibitors | 150,000 tested, 4.3% active | AID 894; also: potency is read from the fitted curve at half-maximal effect
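NADH formation kinetics: reaction with 30 uM PGE2 and 1 mM NAD+ (final), 20 nM enzyme, Tris-HCl pH 8 with Tween 20, after 15 min compound preincubation at room temperature. Fluorescence change, last versus first of five reads.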
ALDH1A1 inh: blocks purified human ALDH1A1 activity. Purified ALDH1A1, NADH fluorescence, propionaldehyde substrate. Potency, µM (highest dose often 75.3 µM), for inactives: at the highest dose activity, negative = inhibition, most hits filed as inhibitors. 220,000 tested, 7.3% active. AID 1030;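 also: potency is read from the fitted curve at half-maximal effect; plate controls were no enzyme wells and a reference inhibitor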
Target sequence (P00352 whole entry, looked up): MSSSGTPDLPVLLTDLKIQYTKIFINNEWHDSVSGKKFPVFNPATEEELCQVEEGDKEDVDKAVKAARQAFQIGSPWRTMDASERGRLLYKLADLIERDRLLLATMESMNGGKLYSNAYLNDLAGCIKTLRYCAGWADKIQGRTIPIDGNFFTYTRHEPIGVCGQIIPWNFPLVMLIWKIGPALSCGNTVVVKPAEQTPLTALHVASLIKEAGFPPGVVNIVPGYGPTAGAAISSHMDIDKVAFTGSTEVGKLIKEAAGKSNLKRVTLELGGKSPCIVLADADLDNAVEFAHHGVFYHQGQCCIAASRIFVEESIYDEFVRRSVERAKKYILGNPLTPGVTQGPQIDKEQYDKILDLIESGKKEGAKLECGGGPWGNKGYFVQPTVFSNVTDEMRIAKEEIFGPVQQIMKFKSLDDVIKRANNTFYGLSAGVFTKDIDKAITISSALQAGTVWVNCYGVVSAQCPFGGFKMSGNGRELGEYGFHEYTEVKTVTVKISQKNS
PNC assembly inh: inhibitors of perinucleolar compartment assembly. activity change (PNC), negative = inhibition, % at 10 µM. PC3M PTB-GFP, PNC prevalence imaging, 16 h; stronger effect = lower value. 140,000 tested, 3.1% active;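 active = readout at or below -70, meaning at least 70% loss of cells showing the perinucleolar compartment, a nuclear body marking cancer cells; inconclusive = readout between -30 and a set limit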;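 also: plate controls were DMSO wells for no effect and camptothecin positive control wells for full effect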
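Compounds are pinned in duplicate onto adhered PC3M cells stably expressing GFP-tagged PTB and incubated 16 h at 37 C. Cells are then fixed, nuclei stained with Hoechst, and PNC-positive cells counted.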
* hit, by the source's call; ? = inconclusive; . = not tested or not shown; [ ] = dose if it differs, or a comment. This is a sample that favours compounds with a hit; in the whole collection about 11% have one here. Unless noted, calls follow the shape of the dose curve; as a rule, active = well fitted inhibition curve with a large enough effect (not every such curve was filed as active); inconclusive = small, poorly fitted or top-dose-only effect, or another doubt; inactive = no such curve, though single readings can be large or run the other way. Unless noted, % is scaled to controls: 0 for no effect and ±100 for the full control effect.

SMILES	HPGD block	ALDH1A1 inh	PNC assembly inh
O=C(O)c1ccccc1C(=O)c1ccc(N2CCCC2)c([N+](=O)[O-])c1	.	0%	.
CC(NC(=S)Nc1ccccc1Cl)C(c1ccccc1)N1CCOCC1 (stereo not given)	-6%	28µM*	15
CC1CCCC(NC(=O)Cc2ccc(Br)cc2)C1C (stereo not given)	16µM*	-8%	-9
COc1ccc(-c2csc(Cc3nnc4n3CCCCC4)n2)cc1	-24%	-1%	?
O=C(CCSCc1ccc(Cl)cc1)NCc1ccco1	.	10%	.
Cn1cccc1C(=O)NC(=O)CSc1cccc[n+]1[O-]	-28%	?	-95*
N#CCC1c2ccccc2CCN1C(=O)Nc1cccc(Cl)c1 (stereo not given)	-9%	8%	25
O=C(c1ccco1)N1CCC2(CCCN(Cc3ccccc3)C2)CC1	-2%	28µM*	.
O=C(/C=C/c1ccccc1)/C=C/c1ccccc1	-22%	32µM*	?
NC(N)=N[C@@H]1C(O)[C@H](N=C(N)N)[C@@H](O)C(O)[C@H]1O (stereo not given in full)	-10%	8%[13.5 µM]	.
COc1cc2c(cc1OC)N1C(=O)CC(OCC(=O)O)C3C4CC5(CCN5C(=O)C4=O)C2C31 (stereo not given)	.	-5%	.
CCN1CCN(c2cc3c(nn2)Oc2ccccc2N3C)CC1	?	?	11
NNC(=O)Cc1cccnc1	-10%	8%[13.5 µM]	.
Cc1ccc(C(=O)CC(c2cccs2)S(=O)(=O)c2ccc(C)cc2)cc1 (stereo not given)	-11%	-10%	-2
CC(Oc1ccccc1)C(=O)Nc1nnc(C2CCCCC2)s1 (stereo not given)	.	-12%	.
Cc1ccc(S(=O)(=O)c2cc(N3CCOCC3)nc(-c3ccccc3)n2)cc1	-12%	?	?
CCCC(=O)n1nc(-c2ccco2)nc1SCc1ccccc1	?	?	-9
C/C(=N\NC(=O)OC(C)(C)C)c1ccccc1Br	.	1%	.
CC(CCc1ccccc1)NC(=O)C(=O)N1CCOCC1 (stereo not given)	.	7%	.
Cc1ccsc1/C=N/NC(=O)CC(=O)NCC(C)C	.	6%	.
C/C(=N\Nc1ccc(C(=O)O)cc1)c1nc2ccccc2n1C	16µM*	5%	-14
C[N+]1(C)CCC(=C(c2ccccc2)c2ccccc2)CC1	-5%	12%[20.9 µM]	.
CCOC(=O)Nc1sc2c(c1C#N)CCC(C)C2 (stereo not given)	-9%	?	-12
O=C(Cn1cnc2c(oc3ccccc32)c1=O)N1CCCc2ccccc21	-7%	20µM*	?
COC(=O)C1=C(C)N(Cc2ccccc2)[C@]23O[C@](C(=O)OC)(C(=O)N2C1c1ccccc1)C1C(=O)N(C)C(=O)C13 (stereo not given in full)	.	0%[13.5 µM]	.
SMILES	HPGD block	ALDH1A1 inh	PNC assembly inh
O=C(CCC(=O)N(CC(=O)NC1CCCC1)Cc1ccc2c(c1)OCO2)Nc1ccccn1	.	-4%	-94*
C=CCSC1=NN2CCS(=O)(=O)N=C2S1	.	2%	.
CN1CCN(NC(=S)NC2CCCCC2)CC1	-10%	5%	15
Cc1cccc(N=Nc2c(C)[nH]n(C(N)=S)c2=O)c1C	.	18µM*	.
Cc1cc(C)c(C#N)c(SCc2ccc([N+](=O)[O-])cc2)n1	.	2%	.
CCCC(c1nnnn1Cc1ccc(F)cc1)N1CCN(CC)CC1 (stereo not given)	.	22µM*	.
CC(=O)N1CCCc2cc(S(=O)(=O)Nc3ccc(C)cc3C)ccc21	-7%	?	?
COc1ccc(-c2oc3c(CC=C(C)C)c(O[C@H]4OC(CO)C(O)C(O)C4O)cc(O)c3c(=O)c2O[C@@H]2OC(C)C(O)C(O)C2O)cc1 (stereo not given in full)	-7%	5%	.
C=CCn1c(SCC(=O)Nc2ccccc2-c2ccccc2)nc2cc(C(=O)O)ccc2c1=O	.	-5%	.
CC(/C=N/NC(=O)c1nn(C)c(C)c1Br)=C\c1ccccc1	-16%	-2%	?
Cc1ccc2oc(=O)c3cc(C(=O)NCCN4CCc5ccccc5C4)sc3c2c1	?	28µM*	0
O=C(COC(=O)CNS(=O)(=O)c1c(Cl)cccc1Cl)Nc1cccnc1Cl	-6%	5%	-29
COc1ccc2nc(Sc3c([N+](=O)[O-])nc(C)n3Cc3ccccc3)[nH]c2c1	2%	-6%	22
CO[C@@H]1COC(=O)CC=C[C@@H](C)[C@@H]2C=C[C@H](O)[C@@H](COC(=O)C/C=C\[C@H]1C)O2	.	-8%[13.5 µM]	.
